Only some compounds are listed: those with a hit (about 2.2% of all), similar ones and a draw of the others.
GAA850 FXN act – activators of GAA850 frataxin (FXN) promoter. HEK293 lucGAA850 FXN promoter luciferase reporter, 24 h; percent of 10 µM SAHA response. activation, % at 6 µM. 360,000 compounds, 0.56% hits. AID 540364;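 active = activation above the average of all compounds screened plus 3 SD, cutoff fixed separately per campaign, cut at about 7.5% in these data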;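 also: 0% = DMSO wells and 100% = 10 µM SAHA wells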
HIF activator – HIF pathway transcriptional activation. 300,000 compounds, 0.32% hits. activation, % at 7.5 µM (by protocol). AID 1910. U2OS HRE-luciferase reporter, luminescence; normalized: DMSO 0%, desferrioxamine 100%;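 active = mean activation of at least 10% of the iron chelator positive control signal, with at least half of replicates also reaching 10%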
GalR3 antagonist – human GalR3 antagonism. 360,000 compounds, 0.44% hits. inhibition, % at 3 µM. HEK293 GalR3-CNG cAMP membrane potential fluorescence; galR3 body fused to GalR1 C-terminus. AID 651719. O60755;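 active = inhibition above the screen-wide average plus 3 SD, cut at about 13% in these data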;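 also: forskolin and galanin both at EC90 stimulate the cells; cAMP rise reported by CNG channel membrane potential dye signal; 0% = forskolin plus galanin with DMSO and 100% = forskolin alone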
Target sequence (O60755 1-299 limits assumed): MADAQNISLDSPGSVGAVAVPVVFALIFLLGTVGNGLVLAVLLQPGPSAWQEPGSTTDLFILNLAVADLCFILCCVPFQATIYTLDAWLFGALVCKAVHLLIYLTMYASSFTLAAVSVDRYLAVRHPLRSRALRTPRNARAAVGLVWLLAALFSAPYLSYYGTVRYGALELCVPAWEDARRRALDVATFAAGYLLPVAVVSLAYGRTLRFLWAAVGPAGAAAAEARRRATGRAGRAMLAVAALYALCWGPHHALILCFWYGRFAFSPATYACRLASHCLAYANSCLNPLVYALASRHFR
SMARCA2 act – SMARCA2 function activation, primary screen | MG213 cells, MMTV-luciferase reporter, dexamethasone, overnight | activation, % at 9.1 µM | 370,000 compounds, 1% hits | AID 652017; in the data active = activation above about 7.8%;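 also: 0% = vehicle wells and 100% = reference activator wells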
Hsp70 act – Hsp70 transcriptional activation, primary screen. HeLa Hsp70 promoter luciferase reporter, luminescence; scaled: vehicle 0, proteasome-inhibitor control 100%. activation, % at 10 µM. 200,000 compounds, 0.04% hits. AID 1203;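 active = activation above the mean across all tested compounds plus 3 SD, cutoff set per campaign, cut at about 5.5% in these data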;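 also: 100% = MG132 at 30 µM as the positive control and 0% = DMSO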
GalR3 antag conf – confirmation of human galanin receptor 3 antagonists. HEK293 GalR3 CNG cAMP biosensor, membrane potential fluorescence; galR3 fused to GalR1 carboxy tail; challenged with forskolin and galanin at EC90. inhibition, % at 3 µM. AID 652245. 1,600 compounds, 59% hits. shares compounds with GalR3 antagonist;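 active = inhibition above the primary screen's cutoff, the mean inhibition of all screened compounds plus 3 SD, cut at about 13% in these data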;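 also: 0% = forskolin plus galanin and 100% = forskolin alone with DMSO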
HEK-CNG parental – acts as nonspecific agonist in parental HEK-CNG cells; activation, % at 3 µM; AID 652268; 1,600 compounds, 10% hits; shares compounds with GalR3 antagonist; HEK293-CNG parental cells, cAMP membrane potential fluorescence; normalised: DMSO wells 0%, forskolin wells 100%; in the data active = activation above about 1.3%
SMARCA2 act conf – SMARCA2 activation, confirmation screen. activation, % at 9.1 µM. MG213 cells, MMTV-luciferase with dexamethasone, luminescence, overnight; MG213 cells expressing E1A, Rb sequestered; DMSO wells 0%, reference activator 100%. 3,500 compounds, 30% hits. shares compounds with SMARCA2 act;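 active = activation above its plate's cutoff, the mean activation of tested wells plus 3 SD, cut at about 7.9% in these data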
GAL4-VP16 Luc – GAL4-VP16 reporter activation counter-screen; shares compounds with SMARCA2 act; HEK293 GAL4-VP16 pG5luc reporter, luciferase luminescence; scaled: DMSO wells 0%, SAHA wells 100%; activation, % at 9.1 µM; 3,500 compounds, 41% hits; AID 686939;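 active = activation above the solvent-only control well mean plus 3 SD, averaged across control plates, cut at about 5.2% in these data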
An asterisk follows results filed as active; nt = not tested or not shown.

SMILES | GAA850 FXN act | HIF activator | GalR3 antagonist | SMARCA2 act | Hsp70 act | SMARCA2 act conf | GAL4-VP16 Luc | others
CC(C)[C@@H](CO)N1Cc2nnn(Cc3ccccc3)c2-c2ccccc2S1(=O)=O | nt | nt | nt | -3 | nt | nt | nt
O=C(NC1CCCC1)C(c1ccncc1)N(Cc1cccs1)C(=O)c1csnn1 (stereo not given) | 1 | -1 | 0 | -1 | 0 | nt | nt
Cc1ccc(Nc2ccc(C(=O)O)cc2N)cc1 | nt | 1 | 15* | 9.4* | 0 | 1 | 9.5* | GalR3 antag conf=3;HEK-CNG parental=-1
COc1cc(NC(=O)NC2CCCCN(Cc3cccc(Cl)c3)C2=O)cc(OC)c1 (stereo not given) | nt | nt | nt | -2 | nt | nt | nt
CCOc1ccc(OCCSc2nc3ccccc3[nH]2)cc1 | -1 | 0 | -11 | -4 | 0 | nt | nt
O=c1c2ccccc2n(Cc2ccco2)n1[C@@H](Cc1ccccc1)Cn1cc(-c2ccc(-c3ccccc3)cc2)nn1 | nt | nt | nt | -1 | nt | nt | nt
COC(=O)C1C(=O)c2c([nH]c(C(=O)OC3CCCC3)c2C)CC1C (stereo not given) | 5 | 4 | -3 | 8.2* | 1 | 7 | 8.4*
CNC(=O)NC(=S)NC(=O)c1ccc(OC)cc1 | 5 | 1 | -5 | 10* | 0 | 0 | 2
Cn1c(=O)c([N+](=O)[O-])c(NCCc2ccccc2)c2ccccc21 | 1 | 0 | -12 | 12* | 0 | 1 | -1
Cc1nn(C)c(C)c1S(=O)(=O)NC1CCCC1 | 1 | -1 | 1 | 0 | 0 | nt | nt
CN(C(=O)c1ccc2c(c1)SC1=NS(=O)(=O)CCN12)C(c1ccccc1)c1ccccc1 | 3 | 0 | 31* | 10* | 0 | 14* | 3 | GalR3 antag conf=30*;HEK-CNG parental=0
N#Cc1cccnc1N1CCN(C(=O)c2cccc3c2C(=O)c2ccc(Cl)cc2S3(=O)=O)CC1 | -2 | nt | 23* | 14* | nt | 14* | 3 | GalR3 antag conf=30*;HEK-CNG parental=0
COc1ccc(NC(=O)C2CC(=O)N/C(=N/N=C/c3ccccc3)S2)cc1 (stereo not given) | 0 | 0 | 2 | 0 | nt | nt | nt
COc1ccc(OC)c(-c2nnc3n2N=C(c2ccc(OC)c(OC)c2)CS3)c1 | 1 | nt | 50* | 12* | nt | 34* | 17* | GalR3 antag conf=34*;HEK-CNG parental=1.5*
COc1ccc(/C=C/C(=O)Nc2ccccc2)cc1S(=O)(=O)N1CCOCC1 | -2 | 0 | 0 | -3 | nt | nt | nt
COc1ccc2nc(Nc3nc(C)c(C(C)=O)s3)sc2c1 | 7 | 2 | -3 | 9.7* | 1 | -12 | 14*
Cc1ccc2nc(NC(=O)COC(=O)c3ccco3)sc2c1 | 5 | 1 | -5 | 9.8* | 0 | 8 | 2
CC(=O)Nc1cc(-c2cccc(C(=O)NCCN(C)C)c2)cn2c(-c3cccc(C(F)(F)F)c3)cnc12 | -3 | nt | -5 | 22* | nt | -15 | 2
CC(C)CN1C(=O)C[C@]2(C(=O)N(C)c3ccc(NS(=O)(=O)C4CC4)cc32)C1c1ccccc1 (stereo not given in full) | nt | nt | nt | -5 | nt | nt | nt
COc1cc(OC)c(OC)cc1CNCCNC(=O)c1ccco1 | -1 | 0 | -7 | 9.2* | nt | 0 | -1
CC1=CC(=O)C(Sc2ccc(C)cc2)=CC1=O | 3 | nt | 1 | 8.1* | nt | -4 | 6.2*
O=C1c2ccccc2-c2c1c1ccccc1c(=O)n2CCO | 6 | nt | -6 | 16* | nt | 14* | 7.7*
C=CCN(CC#Cc1ccc(C(F)(F)F)cc1)Cc1ccc(OC)cc1OC | nt | nt | nt | 3 | nt | nt | nt
Cn1c(C2=C(O)CN(Cc3ccccc3)C2=N)nc2ccccc21 | 4 | 1 | -2 | 8.6* | nt | 0 | 3
CCOC(=O)CSc1n[nH]c(-c2ccco2)n1 | 0 | 0 | 2 | 9.4* | 0 | -5 | 2
SMILES | GAA850 FXN act | HIF activator | GalR3 antagonist | SMARCA2 act | Hsp70 act | SMARCA2 act conf | GAL4-VP16 Luc | others
C[C@@H]1ON(C)[C@H]2C[C@H]3c4cc(-c5ccc(F)cc5)ccc4CCN3C[C@@H]12 | nt | nt | -1 | -2 | nt | nt | nt
COc1ccc(OCc2cccc(C(=O)Nc3ccc(CN4CCCCC4)cc3)c2)cc1 | 5 | 1 | 13* | 9.9* | 0 | 9.4* | 14* | GalR3 antag conf=35*;HEK-CNG parental=2.0*
O=c1c(-c2ccc(F)cc2)coc2cc(O)ccc12 | 6 | 2 | -5 | 12* | 1 | 5 | 11*
O=C(COC(=O)CCS(=O)(=O)c1ccccc1)Nc1cc(S(=O)(=O)N2CCCCC2)ccc1Cl | -2 | 0 | -3 | 8.8* | nt | 3 | 0
COc1cc2sc3cc(NCc4ccc5c(c4)OCO5)ccc3c(=O)c2cc1OC | 6 | nt | 5 | 3 | nt | nt | nt
Cc1cc(C)cc(Nc2ccc(C(=O)O)cc2N)c1 | 0 | 1 | -1 | -1 | 0 | nt | nt
O=C(NCCCc1ccccc1)OC1CC2CC1[C@H]1CCCCN1C2 (stereo not given in full) | nt | nt | nt | -1 | nt | nt | nt
CC1CCCCC1N(C(=O)c1cc(C2CC2)on1)C1CCCCC1 (stereo not given) | nt | nt | nt | -2 | nt | nt | nt
CCOc1ccc(S(=O)(=O)NCc2ccccn2)cc1 | 0 | 0 | -1 | -3 | 0 | nt | nt
Cc1nnc(Sc2cc(NCCCO)c([N+](=O)[O-])c3nonc23)s1 | 2 | -4 | 21* | 10* | 0 | -14 | 1 | GalR3 antag conf=5;HEK-CNG parental=0
O=C(NCCc1c[nH]c2ccccc12)OCc1cn(-c2ccc(F)cc2)nn1 | nt | nt | nt | -2 | nt | nt | nt
COc1ccc(/C=C2\CC3(OC(=O)c4cccc(F)c4)CCCN2C3)cc1 (stereo not given) | nt | nt | nt | -3 | nt | nt | nt
COc1ccc2c(c1)CCCN2C(=O)C1CCCN(S(=O)(=O)c2ccc(Br)s2)C1 (stereo not given) | nt | nt | nt | -5 | nt | nt | nt
COC(=O)[C@]12C[C@H](CC(=O)NCCC(C)C)C(=O)N(Cc3cccc4ccccc34)C1=C[C@H](C(C)C)O[C@@H]2C1CC1 | nt | nt | nt | 0 | nt | nt | nt
COc1ccc(N2CCN(C(c3ccccc3)c3nnnn3C(C)(C)C)CC2)cc1 (stereo not given) | nt | nt | 1 | -2 | nt | nt | nt
CNc1ccc(/C=C(\C#N)c2ccccn2)cc1[N+](=O)[O-] | 5 | 3 | -3 | 13* | 0 | 13* | 8.0*
O=C(Cc1cccc2ccccc12)N/N=C/c1ccc(Sc2cccc3cccnc23)o1 | nt | 0 | -4 | 2 | 1 | nt | nt
COc1ccc(NC(=O)c2ccccn2)cc1 | -4 | -1 | nt | nt | 0 | nt | nt
